The list is not random: actives were taken first. Their share in the collection is about 13%.
USP10 block – inhibitors of human USP10 deubiquitinase; AID 1645856, 2021; Ubiquitin carboxyl-terminal hydrolase 10 (Homo sapiens), Q14694; purified USP10, Ub-rhodamine fluorescence, 60 min; hit rate 1.1% among 47,000; inhibition, % at 20 µM
Target sequence (Q14694 whole entry, looked up): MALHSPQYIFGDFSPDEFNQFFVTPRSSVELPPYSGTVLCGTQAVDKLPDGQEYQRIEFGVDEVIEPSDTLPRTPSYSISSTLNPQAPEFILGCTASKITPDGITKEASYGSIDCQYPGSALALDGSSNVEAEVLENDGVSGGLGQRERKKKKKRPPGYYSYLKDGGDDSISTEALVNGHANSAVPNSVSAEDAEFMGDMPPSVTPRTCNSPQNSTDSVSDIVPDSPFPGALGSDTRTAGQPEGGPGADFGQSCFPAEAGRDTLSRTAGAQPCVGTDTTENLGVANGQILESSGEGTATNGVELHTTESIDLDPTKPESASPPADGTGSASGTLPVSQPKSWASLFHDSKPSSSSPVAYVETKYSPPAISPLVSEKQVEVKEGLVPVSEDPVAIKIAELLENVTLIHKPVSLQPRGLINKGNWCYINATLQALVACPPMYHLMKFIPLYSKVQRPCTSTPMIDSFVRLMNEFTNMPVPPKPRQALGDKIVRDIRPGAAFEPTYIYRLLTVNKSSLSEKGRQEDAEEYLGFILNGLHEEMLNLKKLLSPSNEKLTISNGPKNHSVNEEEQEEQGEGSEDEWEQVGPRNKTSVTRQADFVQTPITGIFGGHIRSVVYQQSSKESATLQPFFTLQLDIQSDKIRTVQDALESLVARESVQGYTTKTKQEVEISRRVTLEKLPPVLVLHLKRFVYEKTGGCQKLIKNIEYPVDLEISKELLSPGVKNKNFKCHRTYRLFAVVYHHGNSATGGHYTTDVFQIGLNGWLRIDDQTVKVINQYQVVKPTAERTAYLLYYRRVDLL
USP17 inh – inhibitors of human USP17 deubiquitinase; Ubiquitin carboxyl-terminal hydrolase 17-like protein 5 (Homo sapiens), A8MUK1; inhibition, % at 50 µM; purified USP17, Ub-rhodamine cleavage fluorescence, 3 h; AID 1645855, 2021; hit rate 6.5% among 47,000
USP30 block – inhibitors of human USP30 deubiquitinase. Ubiquitin carboxyl-terminal hydrolase 30 (Homo sapiens), Q70CQ3. purified USP30, Ub-rhodamine cleavage fluorescence. inhibition, % at 25 µM. hit rate 5.3% among 47,000. AID 1645860, 2021
USP28 block – inhibitors of human USP28 deubiquitinase. inhibition, % at 25 µM. purified USP28, Ub-rhodamine cleavage fluorescence, 30 min. AID 1645857, 2021. Ubiquitin carboxyl-terminal hydrolase 28 (Homo sapiens), Q96RU2. hit rate 3% among 47,000
USP8 inh – inhibitors of human USP8 deubiquitinase. inhibition, % at 20 µM. hit rate 4.2% among 47,000. Ubiquitin carboxyl-terminal hydrolase 8 (Homo sapiens), P40818. purified USP8, Ub-rhodamine cleavage fluorescence, 30 min
* marks the source's active call; other numbers are inactive results; i = inactive; . = no result given. No stated cut-off is given here; in the data, active means inhibition above about 30%; inactive means the rest.

SMILES | USP10 block | USP17 inh | USP30 block | USP28 block | USP8 inh
COc1cccc(CNC(=O)CC(c2cccc(F)c2)n2cccc2)c1 (stereo unspecified) | 2.1 | -22.2 | 4.2 | 2.7 | -74.1
Cc1ccccc1-c1nc(NC(=O)COc2ccc(F)cc2)no1 | 3.6 | 4.1 | 35.5* | 6.2 | 1.6
O=C(NCc1ccccc1)c1ccc2c(=O)n(-c3ccccc3)c(=O)[nH]c2c1 | 16.9 | 66.2* | 21.4 | 16.9 | 12.8
Cc1cc(N2CCN(c3ccc([N+](=O)[O-])cc3)CC2)nc2cc3c(cc12)CCC3 | 0.8 | 30.3* | 21.1 | 11.0 | -6.9
O=S(=O)(Nc1ccccc1-c1ccccc1)c1ccccc1F | 9.6 | 16.5 | 20.3 | 15.3 | 16.5
CC(Oc1nncc2ccccc12)C(=O)Nc1ccc(Cl)cc1Cl (stereo unspecified) | 4.3 | 66.8* | 72.1* | 19.3 | 28.4
Cc1cn2c(=O)cc(COC(=O)c3ccccc3Cl)nc2s1 | 0.0 | 1.5 | 7.8 | 6.8 | -9.5
Cc1cc(C)n(-c2nc3ccccc3nc2N2CCN(c3ccc([N+](=O)[O-])cc3)CC2)n1 | -0.1 | -3.4 | 13.3 | 2.4 | -5.3
COc1cccc(NC(=O)c2nc3c(s2)CCN(C(=O)c2ccccc2)CC3)c1 | -0.7 | -10.5 | 7.0 | 10.0 | 2.4
Cn1c(=O)cc(C(=O)Nc2ccccc2Br)[nH]c1=O | 0.0 | -6.9 | 12.7 | 5.7 | -57.5
O=C(Nc1cccc([N+](=O)[O-])c1)Nc1ccc2snnc2c1 | 56.0* | -5.0 | -16.5 | 6.3 | 95.1*
O=C(Nc1nccs1)C1c2ccccc2C(=O)N(Cc2ccccc2)C12CCCC2 (stereo unspecified) | 26.4 | 6.9 | 15.4 | 1.5 | 68.6*
Cc1ccccc1NC(=O)CCC1CCCN(c2cc(NC3CC3)ncn2)C1 (stereo unspecified) | -5.9 | -14.5 | -34.8 | -12.4 | -106.6
N#Cc1ccccc1OCc1csc(-c2ccccc2)n1 | 4.9 | -10.4 | 10.4 | 65.5* | -29.9
NC(=O)c1nc(-c2cccc(F)c2)nc2c1[nH]c(=O)n2C1CCCCC1 | -6.9 | 51.4* | -16.0 | -13.3 | -15.8
O=C1NC2(CCN(C(=O)NCc3ccccc3)CC2)[C@@H]2CN(Cc3cccnc3)C[C@H]12 | -5.0 | -2.1 | -1.7 | 2.4 | 0.0
CCNc1cc(C)nc(N2CCN(C(=O)c3cccc4ccccc34)CC2)n1 | -0.4 | -0.4 | 3.2 | 6.5 | 5.8
Cc1ccc2c(c1)N(C)C(=O)c1cc(NC(=O)c3ccc(F)cc3)ccc1O2 | 40.1* | 23.3 | 88.9* | 24.1 | 77.0*
CCN1[C@H]2CCN(Cc3cccc(Cl)c3)CC[C@@H]2Oc2ccccc2S1(=O)=O | 7.7 | 0.1 | 2.4 | 2.1 | -45.1
Cc1ccc(N2CC(C(=O)Nc3cccc(-c4noc(C)n4)c3)CC2=O)cc1 (stereo unspecified) | 25.4 | 11.0 | 5.1 | -2.2 | 40.4*
COc1cc(O)cc2c1C(=O)OC(C)CCCC(O)CCC2 (stereo unspecified) | -5.7 | -10.0 | -17.6 | -12.9 | -7.3
CC(=O)Nc1ccc(C(=O)Nc2cccc(-c3noc(C)n3)c2)cc1 | 6.0 | 48.5* | . | . | 3.7
CN(C(=O)Cn1c(=O)nc(N(C)c2ccccc2)c2ccccc21)c1ccccc1 | 0.0 | 2.7 | 17.7 | 10.1 | 8.7
O=C(CN1C(=O)CC(c2ccc(F)cc2)=Nc2ccccc21)Nc1ccccc1 | 14.9 | 37.8* | 21.4 | 26.8 | 5.7
O=C(CC1CCCC1)Nc1ccc(N2CCN(c3ccccc3)C2=O)nc1 | 3.8 | 8.2 | 9.3 | 1.4 | -4.2
SMILES | USP10 block | USP17 inh | USP30 block | USP28 block | USP8 inh
COc1ccc(NC(=O)c2c(-c3ccc(C)cc3)c3c4n(c(-c5ccc(C)cc5)cn24)CCCC3)cc1 | -7.0 | -23.1 | -138.3 | -31.5 | -1.0
Cc1c(C)c2ccc(OCC(=O)NCc3ccccn3)c(C)c2oc1=O | 2.0 | 39.9* | 46.0* | 15.5 | 2.2
CC1CCN(c2nc(F)c3c(c2F)S(=O)(=O)CCN3CC2CCCO2)CC1 (stereo unspecified) | 5.5 | -16.7 | -8.5 | -6.4 | -38.6
CCOc1ccc(Nc2nc3ccccc3nc2Nc2cc(C)nn2-c2ccc([N+](=O)[O-])cc2)cc1 | 3.7 | 41.9* | 11.5 | 7.7 | 14.1
Cc1ccc(-c2nn(C(C)(C)C)c3ncnc(NS(=O)(=O)c4ccc(Cl)cc4)c23)cc1 | 41.7* | 7.2 | 20.8 | 3.8 | 18.5
Cc1cc(-c2cnc(NCc3cccc(F)c3)nc2-c2ccco2)on1 | 15.2 | 40.9* | 8.9 | 26.2 | 17.3
COc1cccc(NC(=O)Cn2c3ccccc3n3c(=O)cc(-c4ccccc4)nc23)c1 | 48.8* | . | -0.1 | 6.1 | 88.2*
Cn1c2ccccc2c(=O)c2c(=O)n(Cc3ccccc3)c(C3CCCCC3)nc21 | 5.0 | 15.4 | 41.7* | 9.2 | 0.0
N#Cc1ccccc1OCC(=O)N1CCC(c2nc3ccccc3o2)CC1 | -1.2 | 32.1* | 16.4 | 9.6 | 7.1
O=C(Nc1ccccc1F)N1CCN(c2cc(-c3ccncc3)[nH]n2)CC1 | -0.1 | 2.6 | 17.2 | 6.7 | -0.1
CC(Sc1nnc2ccccn12)C(=O)Nc1cccc([N+](=O)[O-])c1 (stereo unspecified) | 2.1 | -3.9 | . | . | 0.2
CN1CCc2c(sc3nc(SCC(=O)Nc4nccs4)nc(N)c23)C1 | -5.1 | 38.5* | . | . | -27.1
Cc1ccc(-c2nnc(-c3nnn(-c4ccc(C)cc4)c3C)o2)cc1 | 3.8 | 25.1 | 35.1* | 14.6 | 22.6
COc1cc(O)c2c(c1CC=C(C)C)OC(c1ccc(O)cc1)CC2=O (stereo unspecified) | -9.0 | -45.5 | -30.3 | 2.3 | -24.1
CC1CC(=O)N(Cc2ccc([N+](=O)[O-])cc2)c2ccccc2S1 (stereo unspecified) | 4.4 | -8.0 | 33.2* | 62.5* | -113.1
O=C(NCCCN1CCC(N2CCCCC2)CC1)C1CCCN(S(=O)(=O)N2CCC3(CC2)OCCO3)C1 (stereo unspecified) | -4.4 | -22.4 | -74.3 | -21.6 | -4.2
CCOc1ccc(NC(=O)c2ccc(-n3nc(C)cc3C)nc2)cc1 | 1.6 | 20.4 | 12.0 | 2.4 | 6.1
COc1cc2cc3c(c(O)c2c(O)c1-c1c(OC)cc2cc4c(c(O)c2c1O)C(=O)OC1CC(C)OC41)C(=O)OC1CC(C)OC31 (stereo unspecified) | 29.5 | 60.5* | -62.3 | 6.7 | 58.2*
Cc1cc(Cl)ccc1OCC(=O)N1CCCc2ccccc21 | -8.1 | -26.5 | -95.5 | 11.6 | -0.2
CNC(=O)C1CN(C(=O)c2ccc(F)cc2)CC12CCCC2 (stereo unspecified) | 2.3 | 4.5 | 13.5 | -2.0 | 9.3
COc1ccc(NC(=O)Cn2c(=O)n(CCC(=O)N3CC=C(c4ccccc4)CC3)c(=O)c3ccccc32)cc1Cl | 3.0 | -6.2 | -5.2 | -5.2 | 0.0
COc1ccccc1C(=O)Nc1nc2n(n1)C(c1ccccc1)CC(=O)N2 (stereo unspecified) | 3.9 | -0.1 | -4.9 | 4.7 | 1.1
O=C(NCC1(O)CCc2ccccc21)c1ccc2c(c1)OCO2 (stereo unspecified) | 6.2 | 15.0 | 33.2* | 10.1 | -0.7

Screening data from PubChem.
